In PubChem BioAssay (NCI):
The panel holds about 79,000 compounds, 15% with a hit somewhere; the sample as a whole holds those more often. The source made the active and inactive calls. Rule as the data show it: active = growth inhibition above about 70%; inactive = the rest.

What was measured:
[1] = NCI Yeast Anticancer Drug Screen. Data for the rad50 strain (AID 155);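 also: 0% = growth of vehicle-only cultures of the same strain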; conditions: S. cerevisiae rad50 strain growth inhibition, active compounds read high
How it was run: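 Yeast carrying a defined DNA repair defect were exposed to test compounds, and growth was compared with vehicle-treated controls to give percent inhibition.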

[2] = NCI Yeast Anticancer Drug Screen. Data for the mec2-1 strain (AID 157); conditions: S. cerevisiae mec2-1 strain, active compounds read high
How it was run: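 Vehicle-treated cultures served as reference for growth inhibition of compound-exposed mec2-1 yeast.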

[3] = NCI Yeast Anticancer Drug Screen. Data for the sgs1 mgt1 strain (AID 161);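 also: 0% = growth of cultures given vehicle only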; conditions: S. cerevisiae sgs1 mgt1 strain, active compounds read high
How it was run: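 Test agents were incubated with a DNA-repair-mutant yeast strain. Growth was then read and compared against vehicle-treated controls.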

[4] = NCI Yeast Anticancer Drug Screen. Data for the cln2 rad14 strain (AID 165);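 also: 0% = growth equal to vehicle treated cultures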; conditions: S. cerevisiae cln2 rad14 strain, active compounds read high
How it was run: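 Each compound was tested on cln2 rad14 yeast. Inhibition of growth was calculated against vehicle-exposed controls.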

[5] = NCI Yeast Anticancer Drug Screen. Data for the bub3 strain (AID 167); conditions: S. cerevisiae bub3 mutant strain, active compounds read high
How it was run: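 Compounds were applied to a genetically altered yeast strain carrying a cell-cycle control defect. Growth inhibition was scored against vehicle-treated controls.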

[6] = NCI Yeast Anticancer Drug Screen. Data for the mlh1 rad18 strain (AID 175); conditions: S. cerevisiae mlh1 rad18 strain growth inhibition, active compounds read high
How it was run: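 Vehicle-treated cultures served as the reference for growth inhibition in a yeast strain carrying DNA damage repair alterations exposed to each compound.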

[7] = at 5.0 µM (retest, dose inferred, filed as 0.5)
[8] = at 50.0 µM (retest, dose inferred, filed as 5.0)

Measured: growth inhibition

Nc1ncnc2c1c(-c1ccccc1)cn2-c1ccc(I)cc1
active: [2]; at 50.0 µM 75.2% | [4]; at 50.0 µM 94.2% | [5]; at 50.0 µM 97.3%
inactive: [1]; [7] 54% | [1]; [8] -2% | [1]; at 50.0 µM 33.4% | [2]; [7] 23% | [2]; [8] 0% | [3]; [7] 65% | [3]; [8] -3% | [3]; at 50.0 µM 41.1% | [4]; [7] 24% | [4]; [8] -2% | [5]; [7] 32% | [5]; [8] 0% | [6]; [7] 26% | [6]; [8] -2% | [6]; at 50.0 µM 47.9%

COc1ccc(C(=O)OC(=O)c2ccc(OC)cc2)cc1
active: [1]; at 50.0 µM 71.4% | [6]; at 50.0 µM 74.4%
inactive: [1]; [7] 5% | [1]; [8] 9% | [2]; [7] -6% | [2]; [8] 7% | [2]; at 50.0 µM 18.1% | [3]; [7] 2% | [3]; [8] -70% | [3]; at 50.0 µM 22.1% | [4]; [7] 4% | [4]; [8] -4% | [4]; at 50.0 µM 6.05% | [5]; [7] -1% | [5]; [8] 8% | [5]; at 50.0 µM 28.1% | [6]; [7] -10% | [6]; [8] 16%

CCOC(=O)C1=C(C)NC(=O)NC1c1coc2cc(C)cc(C)c2c1=O (configuration not stated)
inactive: [1]; [7] -1% | [1]; [8] 10% | [1]; at 50.0 µM 12.4% | [2]; [7] -2% | [2]; [8] 15% | [2]; at 50.0 µM -5% | [3]; [7] 3% | [3]; [8] 14% | [3]; at 50.0 µM -2.5% | [4]; [7] 20% | [4]; [8] 5% | [4]; at 50.0 µM 52.2% | [5]; [7] 14% | [5]; [8] -4% | [5]; at 50.0 µM -15.8% | [6]; [7] 0% | [6]; [8] 1% | [6]; at 50.0 µM -7.1%

Cc1c(-c2ccccc2)ccnc1/C=N/NC(=S)NCCc1ccccc1
active: [1]; [8] 77% | [1]; at 50.0 µM 76.3% | [2]; [8] 85% | [2]; at 50.0 µM 76.3% | [3]; [8] 83% | [3]; at 50.0 µM 75.5% | [4]; [8] 80% | [5]; [8] 84% | [5]; at 50.0 µM 77.7% | [6]; [8] 80% | [6]; at 50.0 µM 74%
inactive: [1]; [7] 49% | [2]; [7] 52% | [3]; [7] 52% | [4]; [7] 42% | [4]; at 50.0 µM 70% | [5]; [7] 55% | [6]; [7] 49%

Cc1ccc(S(=O)(=O)NCCCOS(=O)(=O)c2ccc(C)cc2)cc1
inactive: [1]; [7] 20% | [1]; [8] 46% | [1]; at 50.0 µM 22.8% | [2]; [7] 16% | [2]; [8] 33% | [2]; at 50.0 µM 0.15% | [3]; [7] 34% | [3]; [8] 65% | [3]; at 50.0 µM 28.9% | [4]; [7] 34% | [4]; [8] 63% | [4]; at 50.0 µM 29.9% | [5]; [7] 37% | [5]; [8] 66% | [5]; at 50.0 µM 29.4% | [6]; [7] 15% | [6]; [8] 53% | [6]; at 50.0 µM 45.9%

COc1ccc(CCBr)cc1
inactive: [1]; [7] -1% | [1]; [8] -17% | [1]; at 50.0 µM 14.7% | [2]; [7] -23% | [2]; [8] -13% | [2]; at 50.0 µM 14% | [3]; [7] -15% | [3]; [8] -7% | [3]; at 50.0 µM 22.2% | [4]; [7] 17% | [4]; [8] -1% | [4]; at 50.0 µM 0.5% | [5]; [7] -17% | [5]; [8] -7% | [5]; at 50.0 µM 18.1% | [6]; [7] -27% | [6]; [8] -41% | [6]; at 50.0 µM 15.2%

CC1N(O)C(c2ccccc2)C(c2ccccc2)=[N+]1[O-] (configuration not stated)
inactive: [1]; [7] 16% | [1]; [8] 25% | [1]; at 50.0 µM -5.7% | [2]; [7] 11% | [2]; [8] 14% | [2]; at 50.0 µM -26.9% | [3]; [7] 16% | [3]; [8] 26% | [3]; at 50.0 µM -20.4% | [4]; [7] 22% | [4]; [8] 17% | [4]; at 50.0 µM 8.8% | [5]; [7] 22% | [5]; [8] 26% | [5]; at 50.0 µM -20.9% | [6]; [7] 13% | [6]; [8] 22% | [6]; at 50.0 µM -37.4%

O=C1C=CC(=O)N1Cc1ccccc1
active: [1]; [7] 98% | [1]; [8] 99% | [1]; at 50.0 µM 99.3% | [2]; [7] 100% | [2]; [8] 100% | [2]; at 50.0 µM 99.7% | [3]; [7] 97% | [3]; [8] 99% | [3]; at 50.0 µM 99.5% | [4]; [7] 97% | [4]; [8] 100% | [4]; at 50.0 µM 99% | [5]; [7] 99% | [5]; [8] 100% | [5]; at 50.0 µM 99.3% | [6]; [7] 95% | [6]; [8] 100% | [6]; at 50.0 µM 99.2%

O=C(Cc1csc2[n+]1C(=O)/C(=C/c1cccc([N+](=O)[O-])c1)S2)Nc1ccccc1
inactive: [1]; [7] -5% | [1]; [8] -3% | [1]; at 50.0 µM 41.3% | [2]; [7] -16% | [2]; [8] -5% | [2]; at 50.0 µM 44.2% | [3]; [7] -8% | [3]; [8] 11% | [3]; at 50.0 µM 24% | [4]; [7] -24% | [4]; [8] -17% | [4]; at 50.0 µM 37.5% | [5]; [7] -5% | [5]; [8] 17% | [5]; at 50.0 µM 10.8% | [6]; [7] -3% | [6]; [8] -9% | [6]; at 50.0 µM 33.9%
